target: MALL; assay: pooled miR-30 sensor sort-seq; sequence = guide strand; settings: shRNA

**Q.** With AATTAATGTAGTAAATTCTTGG as the sequence, how does the sensor-assay potency score (higher = more potent) read?
**A.** Its sensor-assay potency score (higher = more potent) is -0.359.

**Q.** How did the sensor-assay potency score (higher = more potent) turn out when TAAGACAACAGGAACATCAAGG was run?
**A.** Its sensor-assay potency score (higher = more potent) is -0.729.

**Q.** AGTTTCTCAGAAACAATCGTGG was tested. Which sensor-assay potency score (higher = more potent) did it give?
**A.** Its sensor-assay potency score (higher = more potent) is -1.29.

**Q.** TAAATGTCCAAACAAAGTGTGG was tested. Which sensor-assay potency score (higher = more potent) did it give?
**A.** Its sensor-assay potency score (higher = more potent) is -1.11.

**Q.** TTGTAAAATCCAAACAAGTAAG was tested. Which sensor-assay potency score (higher = more potent) did it give?
**A.** The sensor-assay potency score (higher = more potent) was -1.62.

**Q.** With TACAGGATGCCAGTGGTCCCGT as the sequence, how does the sensor-assay potency score (higher = more potent) read?
**A.** Its sensor-assay potency score (higher = more potent) is -0.996.

**Q.** For TTAATGTAGTAAATTCTTGGGT, which sensor-assay potency score (higher = more potent) is on record?
**A.** The sensor-assay potency score (higher = more potent) was -0.194.

**Q.** Which sensor-assay potency score (higher = more potent) does the source give for TAATGTAGTAAATTCTTGGGTC here?
**A.** Its sensor-assay potency score (higher = more potent) is 0.801.

**Q.** How did the sensor-assay potency score (higher = more potent) turn out when TTTCTCAGAAACAATCGTGGCA was run?
**A.** The sensor-assay potency score (higher = more potent) was 0.81.

**Q.** How did the sensor-assay potency score (higher = more potent) turn out when TCTTTTGTAAAATCCAAACAAG was run?
**A.** Its sensor-assay potency score (higher = more potent) is -1.37.

**Q.** TTCTCAGAAACAATCGTGGCAT was tested. Which sensor-assay potency score (higher = more potent) did it give?
**A.** The sensor-assay potency score (higher = more potent) was 0.00713.

**Q.** Which sensor-assay potency score (higher = more potent) does the source give for AAACAAGTAAGACAACAGGAAC here?
**A.** The sensor-assay potency score (higher = more potent) was -1.63.

target: MAMSTR; assay: as above; settings: shRNA

**Q.** For TCTGAAGTTCCAACTTGTGTGG, which sensor-assay potency score (higher = more potent) is on record?
**A.** The sensor-assay potency score (higher = more potent) was -0.0798.

**Q.** For TGAAGTTCCAACTTGTGTGGGG, which sensor-assay potency score (higher = more potent) is on record?
**A.** Its sensor-assay potency score (higher = more potent) is 0.878.

**Q.** TGGAGTCAGATAAGTCAGCGGA was tested. Which sensor-assay potency score (higher = more potent) did it give?
**A.** Its sensor-assay potency score (higher = more potent) is -0.63.

**Q.** TCGGCTTGGGGGTCTGCCCTGG was tested. Which sensor-assay potency score (higher = more potent) did it give?
**A.** Its sensor-assay potency score (higher = more potent) is -0.566.

**Q.** For TAGACTTGGTCCCCGACACTGG, which sensor-assay potency score (higher = more potent) is on record?
**A.** The sensor-assay potency score (higher = more potent) was -0.651.

**Q.** With TGCTGGAGTCAGATAAGTCAGC as the sequence, how does the sensor-assay potency score (higher = more potent) read?
**A.** Its sensor-assay potency score (higher = more potent) is -1.36.

**Q.** Which sensor-assay potency score (higher = more potent) does the source give for TTAGGAAGCAACTGCGCCCTCC here?
**A.** The sensor-assay potency score (higher = more potent) was -0.483.

**Q.** With TTCCTGCAGCTCCTCCTCCAGA as the sequence, how does the sensor-assay potency score (higher = more potent) read?
**A.** Its sensor-assay potency score (higher = more potent) is -1.58.

**Q.** TTGTCTCCGATCCTGTGTCTGC was tested. Which sensor-assay potency score (higher = more potent) did it give?
**A.** The sensor-assay potency score (higher = more potent) was -0.79.

**Q.** How did the sensor-assay potency score (higher = more potent) turn out when TGCTGCGCTGGGCTTGACCGAG was run?
**A.** Its sensor-assay potency score (higher = more potent) is -1.43.

**Q.** How did the sensor-assay potency score (higher = more potent) turn out when TTGACCGAGCCCTGACGCCGGG was run?
**A.** The sensor-assay potency score (higher = more potent) was -1.2.

**Q.** With TCCAGAGTCAGAGCCGCTGAGC as the sequence, how does the sensor-assay potency score (higher = more potent) read?
**A.** Its sensor-assay potency score (higher = more potent) is -2.

Reference: the OligoGym collection
